# GCN5L2 inh – blocks human GCN5L2 histone acetyltransferase | actives 0.21% (n = 390,000) | Q92830 | Potency, µM (doses to about 58.9 µM), actives largely listed as inhibitors | GCN5L2 HAT assay, ThioGlo1 CoA-SH fluorescence
#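 Preincubate 20nM GCN5L2 with compound 15 min, RT → add 50uM ThioGlo1 + 75uM H3(1-25) + 70uM acetyl-CoA → read fluorescence 0 and 20 min. Primary qHTS; fluorescent artifacts likely.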
# PLK1 PBD inh – blocks phosphopeptide binding to human PLK1 polo-box domain; P53350; Plk1 PBD binding of FITC phosphopeptide, fluorescence polarization; Potency, µM, actives largely listed as inhibitors; actives 2.8% (n = 360,000); further: series mostly up to about 57 µM; nearly all actives have a fitted effect of over 65% in size
# TDP1 cell noCPT – qHTS for Inhibitors of human tyrosyl-DNA phosphodiesterase 1 (TDP1): qHTS in cells in absence of CPT | DT40 Tdp1-/- hTDP1 cells, no CPT, ATP luminescence, 48 h | Potency, µM (series often up to 46.2 µM), most hits filed as inhibitors | actives 15% (n = 420,000) | AID 686978, 2013; further: nearly all actives have a fitted effect of over 55% in size
#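 Stably hTDP1-transfected Tdp1-null chicken DT40 cells were treated with library compounds minus camptothecin and grown for at least 48 hr at 37 °C, after which cellular ATP was quantified by luminescence.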
# TDP1 block – inhibitors of human tyrosyl-DNA phosphodiesterase TDP1 | Q9NUW8 | AID 485290 | Potency, µM (top dose mostly 130 µM), actives largely listed as inhibitors | recombinant TDP1, AlphaScreen DNA substrate cleavage | actives 0.28% (n = 350,000); further: nearly all actives have a fitted effect of over 40% in size
# Target sequence (Q9NUW8 whole entry, looked up): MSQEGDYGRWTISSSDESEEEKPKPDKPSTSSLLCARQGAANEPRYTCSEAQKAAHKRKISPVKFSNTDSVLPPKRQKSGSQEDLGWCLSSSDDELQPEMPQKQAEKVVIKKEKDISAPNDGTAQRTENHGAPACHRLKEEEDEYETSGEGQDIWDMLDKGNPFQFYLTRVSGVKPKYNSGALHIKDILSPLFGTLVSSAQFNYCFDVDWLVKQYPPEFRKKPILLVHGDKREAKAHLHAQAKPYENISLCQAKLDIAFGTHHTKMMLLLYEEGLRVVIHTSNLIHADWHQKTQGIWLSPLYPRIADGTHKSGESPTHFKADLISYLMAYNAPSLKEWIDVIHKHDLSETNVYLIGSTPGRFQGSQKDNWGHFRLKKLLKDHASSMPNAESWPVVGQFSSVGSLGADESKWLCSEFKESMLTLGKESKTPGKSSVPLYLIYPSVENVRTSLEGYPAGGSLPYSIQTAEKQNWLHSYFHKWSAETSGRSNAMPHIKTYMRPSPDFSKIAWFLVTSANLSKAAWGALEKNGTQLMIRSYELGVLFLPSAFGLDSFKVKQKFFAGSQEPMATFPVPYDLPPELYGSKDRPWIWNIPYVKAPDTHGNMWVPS
#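 Tdp1 1 nM final; 15 min RT w/ cpd; substrate 15 nM, 5 min; beads 10 ug/ml, 10 min; AlphaScreen read. Neg ctrl: no enzyme.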
# VDR inhibitor – vitamin D3 receptor (human) inhibition; P11473; VDR-SRC2-3 peptide fluorescence polarization, 2 h; Potency, µM, usual class: inhibitors; actives 0.93% (n = 400,000); AID 504847
#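 Two reagent solutions held at 4 deg C in the dark were dispensed, compounds pinned at 23 nl, and the mixture incubated 2 h at room temperature. Read-out: fluorescence polarization of VDR–SRC2-3 peptide binding.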
# DT40 TDP1 CPT – growth inhibition of DT40 Tdp1-/-;hTDP1 cells with camptothecin (screen for TDP1 inhibitors); chicken DT40 Tdp1-/-;hTDP1 cells + 20 nM CPT, ATP luminescence, 48 h; Potency, µM (titrated, usually from 46.2 µM), hits mostly inhibitors; actives 12% (n = 420,000); AID 686979; further: nearly all actives have a fitted effect of over 55% in size
#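 Cell growth measured by CellTiter-Glo luminescence after a minimum 48 h, 37 C compound exposure with 20 nM CPT in Tdp1-knockout DT40 cells stably expressing hTDP1, seeded 400/well; qHTS titration format.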
# Numbers stand for hits; . = inactive; ? = inconclusive; / = no result given; ! = not active in a repeat; [ ] = another dose, or the depositor's remark. In the library only some 18% were active in any assay of this set; here they are far more common. The call rests on the fitted dose curve; in most records, active means well fitted curve in the direction sought with a large enough effect; inconclusive means small, poorly fitted or top-dose-only effect, or another doubt; inactive means no such curve, though single readings can be large; an effect the other way counts as inactive or inconclusive.
SMILES,GCN5L2 inh,PLK1 PBD inh,TDP1 cell noCPT,TDP1 block,VDR inhibitor,DT40 TDP1 CPT
CN(C)c1cccc(C(=O)Nc2ccc(-c3nc4ccccc4s3)cc2)c1,.,/,13µM,.,.,?
CCN1CCCC1CNC(=O)C(=O)NCCc1ccc(OC)c(OC)c1 (configuration not stated),.,.,.,.,.,.
Cc1cccc(-n2c(O)c(C=Nc3cc(O)ccc3C)c3ccccc3c2=O)n1,.,?,?,.,?,20.6µM
CCOC(=O)C1=C[C@@H](c2ccccc2)N(S(=O)(=O)c2ccc(C)cc2)[C@H]1c1ccccc1Cl,/,.,26µM,/,/,?
CCn1cc(Br)c(C(=O)NC(=S)Nc2ccc(C(=O)OC)cc2)n1,.,.,?,.,.,?
Cc1ccccc1NC(=O)COc1ccccc1C(=O)Nc1ccccc1,/,/,.,/,/,.
CCCOc1ccc(CNC(=O)C(CC)n2nc(C)c3sc4ccccc4c3c2=O)cc1 (configuration not stated),.,/,23.1µM,.,.,20.6µM
COc1ccc2[nH]c3c(c2c1)CCNC3=O,/,/,?,.,.,?
Clc1ccccc1-c1nc(NCc2cccs2)c2ccccc2n1,?,/,?,/,.,?
OC(c1ccccc1)c1ncc(-c2cccc(F)c2)[nH]1 (configuration not stated),/,.,.,/,/,.
CCOC(=O)Nc1ccc2c(c1)N(C(=O)OCCN(C)C)c1ccccc1CC2,.,?,?,.,.,18.4µM
CON=C1C[C@]2(C[C@@H]3C[C@@H](C/C=C(\C)C[C@@H](C)/C=C/C=C4\CO[C@@H]5[C@H](O)C(C)=C[C@@H](C(=O)O3)[C@]45O)O2)O[C@H](/C(C)=C/C(C)C)[C@H]1C,/,/,21µM!,/,/,4.2µM!
O=C(c1ccc([N+](=O)[O-])s1)N1CCN(c2ncccn2)CC1,/,.,?,/,/,21µM
O=C(c1ccccc1-c1ncc[nH]1)N1CCc2c([nH]c3ccccc23)C1c1ccccn1 (configuration not stated),.,.,?,.,.,?
COc1ccc(Nc2nnc(-c3ccc(C)c(S(=O)(=O)NCc4nc5ccccc5[nH]4)c3)c3ccccc23)cc1,.,/,10.3µM,/,.,20.6µM
O=C(Nc1cccc(Cl)c1)Nc1cccc(Cl)c1,.,.,11.6µM,.,.,14.6µM
Cc1ccccc1-c1noc(-c2ccc(NCc3ccco3)c([N+](=O)[O-])c2)n1,.,/,.,.,.,?
CC(NC(=O)CN(C)CC(=O)Nc1ccc(Cl)c(C(F)(F)F)c1)c1ccccc1 (configuration not stated),.,.,23.1µM,/,.,20.6µM
O=C1C=C(NCc2ccc(Cl)c(Cl)c2)C2(CCCCC2)O1,.,.,16.4µM,.,.,?
COC(=O)Nc1sc2c(c1C(=O)N1CCOCC1)CCC(C)C2 (configuration not stated),.,27µM,.,.,?,.
CC(Nc1oc(-c2ccccc2)nc1-c1cccc2ccccc12)c1ccccc1 (configuration not stated),/,/,/,.,.,/
CC1(C)CC(=O)C(=Cc2cn(-c3ccccc3)nc2-c2ccc(Cl)cc2)C(=O)C1,.,1.2µM,21µM,.,?,9.2µM
O=C(COC(=O)c1c[nH]c2ccccc12)NC1CCCCC1,.,.,?,.,.,.
O=C(N1CCN=C1SCc1cccnc1)C12CC3CC(CC(C3)C1)C2,.,.,15µM,.,.,?
CC(C)c1ccc(NC(=O)C2CSC3(C)CCC(=O)N23)cc1 (configuration not stated),.,.,.,.,.,?
SMILES,GCN5L2 inh,PLK1 PBD inh,TDP1 cell noCPT,TDP1 block,VDR inhibitor,DT40 TDP1 CPT
CC(=O)Nc1cc(-c2ccc(Cl)cc2)[nH]n1,.,.,?,.,.,?
CCOC(=O)c1cnc2ccc(C(=O)OC)cc2c1Nc1ccccc1CC,.,/,11.6µM,/,.,16.4µM
CC(=O)Nc1cccc(Oc2nc(C)cc(C)c2C#N)c1,.,24µM,?,.,?,?
O=C(CSc1nc2cc3ccccc3cc2[nH]1)Nc1cccc(C(F)(F)F)c1,.,/,20.6µM,.,.,18.4µM
CCOc1ccc(OCc2ccc(C(=O)N/N=C(\C)c3ccccn3)cc2)cc1,.,.,0.65µM,.,.,0.92µM
C=CCOc1ccc(/C=N/NC(=O)c2cc3c(OC)cc(OC)cc3[nH]2)cc1,.,.,25.9µM,/,.,?
CN(C)Cc1c(C(=O)N/N=C/c2cccs2)nnn1-c1nonc1N,.,.,.,/,.,.
COC(=O)[C@@]12C[C@@H](CC(=O)NCCCN3CCCC3=O)C(=O)N(Cc3ccco3)C1=CCC(C)(C)C2,/,.,.,/,/,.
COc1ccccc1NC(=O)Nc1nnc(CC(=O)Nc2ccccc2C)s1,.,.,?,.,.,?
COc1ccc(CC(N)c2csc(Nc3cc(NCc4ccco4)ncn3)n2)cc1 (configuration not stated),/,.,13µM,/,/,?
COCc1cc(C)nc2sc(C(=O)Nc3ccccc3O)c(N)c12,.,/,?,.,.,?
CCCCNc1c(-c2ccc(SC(C)CC)cc2)nc2ccccn12 (configuration not stated),?,.,16µM,.,.,13µM
Cc1ccc(C)c2[nH]c(=O)c(C(c3nnnn3C(C)(C)C)N3CC=C(c4ccc(F)cc4)CC3)cc12 (configuration not stated),.,.,16µM,.,.,?
COc1cc(C2C(C(=O)Nc3ccc(C)cc3C)=C(C)Nc3nc4ccccc4n32)cc(OC)c1OC (configuration not stated),.,/,.,.,.,.
COc1ccc(Nc2ncnc3c2nc2n3CCCCC2)cc1,.,/,?,.,.,.
Cc1ccc(-c2nnnn2-c2ccc(C)cc2)cc1,.,17µM,?,.,?,?
COc1cc(CO)cc(Br)c1OCc1cccnc1,.,.,.,.,.,.
CCC(CC)c1nnc(NC(=O)c2cccc(S(=O)(=O)N3CCc4ccccc43)c2)s1,.,.,?,.,.,?
COc1ccc(-c2[nH]ncc2CN(C)Cc2nonc2C)c(OC)c1,.,.,.,.,.,.
CCOc1ccc(NC2=CC(=O)C(=O)c3ccccc32)cc1,/,.,3.3µM,/,?,2.3µM
Cc1ccc(NC(=O)C(c2ccccc2)N2CCN(C(=O)c3ccco3)CC2)cc1Cl (configuration not stated),.,.,.,.,.,.

# High-throughput results as filed in PubChem.
